GLA inh pH 4.5: alpha-galactosidase A (human) inhibition, pH 4.5; activity change, negative = inhibition, % at 105 µM; 230,000 tested, under 10 active; purified enzyme, 4-MU-alpha-Gal fluorescence, pH 4.5; AID 1467
ALOX12 inhib: 12-hLO (ALOX12) enzyme inhibition; purified 12-hLO, xylenol orange hydroperoxide absorbance; Potency, µM (doses to about 57.1 µM), actives largely listed as inhibitors; 0.12% of 150,000 active; AID 1452; also: nearly all actives have a fitted effect of over 55% in size
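Purified human 12hLO (150 nM final) was preincubated with compounds for 15 min at room temperature in 25 mM Hepes pH 7.0, 0.01% Triton X-100, then reacted with 40 uM arachidonic acid for 30 min. Hydroperoxide was detected with ferrous iron/xylenol orange.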
PNC inhibitor: blocks assembly of the perinucleolar compartment; 3.1% of 140,000 active; PC3M PTB-GFP, PNC prevalence imaging, 16 h; hits give low values; activity change (PNC), negative = inhibition, % at 10 µM;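 active = readout at or below -70, meaning at least 70% loss of cells showing the perinucleolar compartment, a nuclear body marking cancer cells; inconclusive = readout between -30 and a set limit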
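Read-out is percentage of cells bearing a perinucleolar compartment, from automated 20x imaging of fixed, Hoechst-stained PC3M PTB-GFP cells. Cells were seeded 4 h, then exposed 16 h to compound (23 nl of library stock) in duplicate plates.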
ALDH1A1 inh-1: blocks purified human ALDH1A1 activity | Potency, µM (doses to about 75.3 µM), hits mostly inhibitors | AID 1030 | Purified ALDH1A1, NADH fluorescence, propionaldehyde substrate | 7.3% of 220,000 active; active = well fitted inhibition curve with a large enough effect, not every such curve was filed as active; inconclusive = small, poorly fitted or top-dose-only effect, or another doubt; inactive = no such curve, though single readings can be large or run the other way
Target sequence (P00352 whole entry, looked up): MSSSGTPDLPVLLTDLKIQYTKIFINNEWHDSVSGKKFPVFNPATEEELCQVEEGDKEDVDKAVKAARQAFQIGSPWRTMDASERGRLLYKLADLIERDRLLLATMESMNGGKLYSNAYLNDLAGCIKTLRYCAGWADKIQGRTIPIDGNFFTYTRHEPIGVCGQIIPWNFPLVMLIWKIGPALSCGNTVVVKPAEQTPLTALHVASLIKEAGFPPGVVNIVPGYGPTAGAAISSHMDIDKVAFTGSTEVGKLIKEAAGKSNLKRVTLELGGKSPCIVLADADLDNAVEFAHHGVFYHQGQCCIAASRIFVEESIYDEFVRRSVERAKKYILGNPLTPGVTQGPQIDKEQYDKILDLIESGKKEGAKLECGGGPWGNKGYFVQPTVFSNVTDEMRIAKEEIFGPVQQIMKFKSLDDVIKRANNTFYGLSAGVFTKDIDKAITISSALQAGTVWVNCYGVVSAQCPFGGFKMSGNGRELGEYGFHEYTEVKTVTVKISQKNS
HPGD block: blocks human HPGD enzyme activity. P15428. purified HPGD, NADH fluorescence kinetic, PGE2 substrate. Potency, µM, usual class: inhibitors. 4.3% of 150,000 active. AID 894; active = well fitted inhibition curve with a large enough effect, not every such curve was filed as active; inconclusive = small, poorly fitted or top-dose-only effect, or another doubt; inactive = no such curve, though single readings can be large or run the other way
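20 nM HPGD preincubated 15 min at room temperature with compound in 50 mM Tris-HCl pH 8, 0.01% Tween 20. Started with 1 mM NAD+ and 30 uM prostaglandin E2; NADH fluorescence (360/450 nm) read 5 times over 30-s intervals, last minus first.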
GLA spleen mod: inhibits or activates alpha-galactosidase in human spleen homogenate; human spleen homogenate, 4MU-alpha-Gal fluorescence, 40 min; Potency, µM (doses to about 80 µM), actives largely listed as inhibitors; P06280; 0.008% of 240,000 active
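Fluorogenic readout (Ex 365/Em 440 nm) of 4-methylumbelliferone released from 1 mM 4-MU-alpha-galactoside by spleen homogenate, 40 min at 37C, pH 5.0. Data normalized to no-enzyme and enzyme controls; Hill-equation AC50 from compound titrations.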
ALDH1A1 inh-2: Blocks ALDH1A1 NADH production, follow-up. shares compounds with ALDH1A1 inh-1. purified ALDH1A1, NADH fluorescence, propionaldehyde/NAD+. Potency, µM (series often up to 57.1 µM), usual class: inhibitors. 90% of 90 active. AID 493210; calls by dose curve
Numbers stand for hits; i = inactive; ? = inconclusive; nt = no result shown; [ ] = another dose, or the depositor's remark. Rows were chosen to be rich in hits. Some 10% of all compounds tested hit in one or more screens of this group. Unless noted, calls follow the shape of the dose curve; as a rule, active = well fitted curve in the direction sought with a large enough effect; inconclusive = small, poorly fitted or top-dose-only effect, or another doubt; inactive = no such curve, though single readings can be large; an effect the other way counts as inactive or inconclusive.

SMILES	GLA inh pH 4.5	ALOX12 inhib	PNC inhibitor	ALDH1A1 inh-1	HPGD block	GLA spleen mod	ALDH1A1 inh-2
O=C(CSc1nnnn1-c1ccccc1Cl)Nc1ccc2c(c1)OCCO2	i	i	i	0.224µM	i	i	0.251µM
O=C(CCNc1ccc(Cc2ccncc2)cc1)c1cccc([N+](=O)[O-])c1	i	nt	nt	0.398µM	nt	i	0.501µM
Cc1ccc2nc(SCC(=O)NCc3cccs3)[nH]c2c1	i	nt	nt	i	nt	i	nt
COCCN(C(=O)Cc1cccs1)C(C(=O)NCc1ccc(OC)cc1)c1ccc(C(C)C)cc1 (stereo not drawn)	i	i	i	0.282µM	i	i	0.251µM
O=S(=O)(c1ccc(Cl)c(S(=O)(=O)N2CCCC2)c1)N1CCCC1	i	nt	nt	i	nt	i	nt
CC(C)N(C(=O)CN1C(=O)C(=O)c2ccccc21)c1ccccc1	i	nt	nt	0.0282µM	nt	i	0.0355µM
CC(C)(C)SCCNC(=O)c1ccccc1	i	i	i	i	i	i	nt
COc1ccc(/C=C/C(=O)NC(=S)Nc2ccc(C(=O)O)cc2)cc1	i	i	?	?	?	i	nt
Cn1nnnc1SCC(=O)Nc1ccccc1Cc1ccccc1	i	i	i	i	i	i	nt
Cc1ccc(S(=O)(=O)N[C@H]2COC(=O)[C@H](C)COC(=O)C/C=C\[C@H]2C)cc1	nt	nt	nt	i[13.5 µM]	nt	i[17.5 µM]	nt
Cc1c(Cl)cnc(NC(=O)COC(=O)c2cccc(S(=O)(=O)N3c4ccccc4CC3C)c2)c1Cl (stereo not drawn)	i	i	i	?	i	i	nt
Cc1ccc(F)c(C2C3C=CCC(C)C3C(=O)N2Cc2ccccc2)c1 (stereo not drawn)	nt	nt	nt	nt	nt	i	nt
CCOC(=O)c1[nH]c(C)c(/C(O)=C2\C(=O)C(=O)N(CCCN3CCOCC3)C2c2cccnc2)c1C (stereo not drawn)	i	i	i	?	i	i	nt
COc1ccc(C(=O)CCNc2ccc3c(c2)OCCO3)cc1	i	nt	nt	0.316µM	nt	i	3.98µM
COc1cccc(C(=O)Nc2nc3c(s2)CN(C)CC3)c1	i	i	i	i	?	i	nt
CCCCOc1ccc(C(=O)CCN2CCCCC2)cc1	i	i	i	0.0447µM	i	i	0.794µM
CC1CCN(Cc2nc3c(c(=O)n(C)c(=O)n3C)n2CCCc2ccccc2)CC1	i	i	i	0.631µM	i	i	0.501µM
Cc1cccc2c1N(CCCOc1ccccc1)C(=O)C2=O	i	i	i	0.0355µM	28.2µM	i	0.0447µM
CO/N=C(\C(=O)NC1C(=O)N2C(C(=O)OCOC(=O)C(C)(C)C)=C(/C=C\c3scnc3C)CSC12)c1csc(N)n1 (stereo not drawn)	i	i	nt	0.355µM	?	i	0.794µM
COc1ccc(OC)c(-n2nnnc2SCC(=O)Nc2nc(C)c(C)s2)c1	i	i	i	?	i	i	1.78µM
Cc1ccc(S(=O)(=O)N[C@@H](Cc2ccccc2)C(=O)CCl)cc1	i	i	i	0.794µM	20µM	i	0.447µM
O=C(CCNc1ccccc1)c1ccc2c(c1)OCO2	i	i	i	0.891µM	i	i	2.24µM
CCC(Sc1nc(-c2ccccc2)cc(=O)[nH]1)C(=O)O (stereo not drawn)	i	i	i	i	i	i	nt
Cc1cccc(Cn2c(N3CCCCC3C)nc3c2c(=O)[nH]c(=O)n3C)c1 (stereo not drawn)	i	i	i	0.282µM	i	i	0.251µM
COC(=O)[C@H](CC(C)C)NC(=O)NCCC1=CCCCC1	i	nt	nt	nt	nt	i	nt
SMILES	GLA inh pH 4.5	ALOX12 inhib	PNC inhibitor	ALDH1A1 inh-1	HPGD block	GLA spleen mod	ALDH1A1 inh-2
Cc1ncn(-c2ccccc2O)c1C	nt	i[11.4 µM]	nt	?	?	nt	nt
CS(=O)(=O)c1ccc(Cn2c3c(c4cc(F)cc(F)c42)CCC[C@H]3CC(=O)O)cc1	i	i	nt	0.112µM	i	i	0.355µM
Cc1sc2nc(N3CCOCC3)[nH]c(=O)c2c1-c1ccccc1	i	i	?	i	i	i	nt
Cc1ccc(S(=O)(=O)/C=C/C#N)cc1	nt	nt	nt	0.0562µM	nt	i	0.0631µM
O=C1C2C(c3ccccc3)CC=CC2C(c2ccc(C(F)(F)F)cc2)N1Cc1ccccc1 (stereo not drawn)	nt	nt	nt	nt	nt	i	nt
O=C(CC1(O)C(=O)N(Cc2ccccc2)c2ccccc21)c1ccncc1 (stereo not drawn)	i	i	i	0.0708µM	i	i	0.251µM
C[N+](C)(C)CCC(=O)c1cccc2ccccc12	i	i	nt	0.0708µM	14.1µM	i	0.0355µM
O=C(CSc1ncn[nH]1)c1cccc([N+](=O)[O-])c1	i	i	i	?	?	i	nt
O=C1C=CC(=O)C2=C1C1c3ccccc3C2c2ccccc21	i	?	nt	0.708µM	1.12µM	i	0.562µM
COc1ccc(-n2c(Cc3cccs3)nnc2SCC(=O)Nc2ccc3c(c2)OCCO3)cc1	i	i	i	2µM	i	i	0.562µM
Cc1nc(-c2cccc(S(=O)(=O)N3CC(C)OC(C)C3)c2)cs1 (stereo not drawn)	i	i	i	i	i	i	nt
COC(=O)c1ccsc1NC(=O)CSc1nnnn1-c1ccccc1SC	i	i	i	0.126µM	i	i	0.316µM
Cc1ccc(C(=O)C(c2ccccc2)N2Cc3ccccc3C2=N)cc1 (stereo not drawn)	i	i	i	?	?	i	nt
COc1ccc(CN2CCN(C(=O)c3ccc4nc(N5CCOCC5)sc4c3)CC2)c(OC)c1OC	i	nt	nt	i	nt	i	nt
CCCOc1ccc([N+](=O)[O-])cc1C1NC(=S)NC(c2ccccc2)=C1C(=O)OCC (stereo not drawn)	?	?	i	?	i	i	nt
CCCCCSc1nc2c(c(=O)[nH]c(=O)n2C)n1CCc1ccccc1	i	i	?	0.708µM	i	i	1.26µM
CCCCOc1cccc(C(=O)NC(=S)Nc2ccc(Cl)c(C(=O)O)c2)c1	i	nt	nt	?	nt	i	nt
COc1ccccc1-c1coc2cc(OC(=O)/C=C/c3ccccc3)ccc2c1=O	i	i	i	i	i	i	nt
COc1cc(NC(=O)CN2CCN(S(=O)(=O)c3ccc(C(C)C)cc3)CC2)cc(OC)c1	i	i	i	2.24µM	i	i	3.16µM

Bioassay records (PubChem)
